Shown is part of a subset that was picked to be rich in hits.
Methyltransferases: Primary Screen for Target Class Profiling of Small Molecule Inhibitors of Methyltransferases. purified enzyme, MTase-Glo SAH luminescence; hits give low values. calls only at 40 µM. hit rate 3.9% among 25,000. AID 1745853, 2022; call rule not given here
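Each enzyme was assayed with SAM and its substrate. SAH formation detected by MTase-Glo luminescence; single-point 40 uM screen[…].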
MTase-Glo counter: Counterscreen for Target Class Profiling of Small Molecule Inhibitors of Methyltransferases; hit rate 6% among 180; Potency, µM (highest dose often 57.3 µM), usual class: inhibitors; AID 1745851, 2022; MTase-Glo coupled enzymes, SAH conversion luminescence, no MTase; shares compounds with Methyltransferases; active = well fitted inhibition curve with a large enough effect
Calls only; n = inactive; u = inconclusive; + = active, no number.

SMILES | Methyltransferases | others
CC(C)Cn1c(=O)c2ccccc2n2c(=O)n(CC(=O)N3CCN(c4ccccc4F)CC3)nc12 | n
CC1CCN(S(=O)(=O)c2ccc3c(ccn3CCC(=O)NC3CCCCC3)c2)CC1 | n
Cc1ccc(NC(=O)N2CCn3cccc3C2C(C)C)cc1F (stereo not drawn) | n
COc1ccccc1NC(=O)Cn1nc2n(CCc3ccccc3)c(=O)c3ccccc3n2c1=O | n
COc1cccc(NC(=O)N2CCn3cccc3C2C(C)C)c1 (stereo not drawn) | n
CCCn1c(=O)c2ccc(C(=O)NC(C)CC)cc2n2c(SCC(=O)Nc3ccccc3F)nnc12 (stereo not drawn) | n
Cc1ccc(Cn2c(=O)c3ccccc3n3c(-c4ccc(Cl)cc4)nnc23)cc1 | n
CN1C(=O)c2cc(C(=O)NCCN3CCOCC3)nn2CC1(C)C(=O)NCc1ccccc1 (stereo not drawn) | n
C=C1C(=O)O[C@@H]2/C=C(\C)CC/C=C(\C(=O)O[C@@H]3O[C@H](CO)[C@@H](O)[C@H](O)[C@H]3O)CC[C@@H]12 | n
CCc1cc2c(cc3n2CC(C)(C(=O)NC2CCCCC2)N(c2cc(C)cc(C)c2)C3=O)s1 (stereo not drawn) | n
CN1CCN(C)c2cnc(-c3cnn(Cc4ccccc4)c3)cc2C1 | + | MTase-Glo counter=n
Cc1cccc(CNC(=O)C2(C)Cn3cnc(C(=O)NCc4ccccc4F)c3C(=O)N2C2CC2)c1 (stereo not drawn) | n
CC1(C(=O)NC2CCCCC2)Cn2c(cc3occc32)C(=O)N1CCc1ccccc1 (stereo not drawn) | n
CC1CC(C)CN(CCCN2C(=O)c3ccc(-c4ccco4)n3CC2(C)C(=O)NC2CCCCCC2)C1 (stereo not drawn) | n
Cn1c(=O)n(C)c2cc(S(=O)(=O)N3CCC(Cc4ccccc4)CC3)ccc21 | n
Cc1cc(F)ccc1-c1[nH]nc2ncc(-c3ccnn3C)nc12 | n
CCC(C)NC(=O)Cn1nc2nc(Nc3ccc(F)cc3)ccn2c1=O (stereo not drawn) | n
COc1ccc(CN2C[C@@H](CO)[C@H](c3ccncc3)C2)c(OC)c1 | + | MTase-Glo counter=n
FC(F)(F)c1ccnc(N2CC[C@H](c3nnc(-c4ccncc4)o3)C2)n1 | + | MTase-Glo counter=n
C[C@@H]1O[C@@H](O[C@H]2[C@H](O[C@H]3[C@H](O[C@H]4CC[C@@]5(C)C(CC[C@]6(C)C5CC=C5[C@@H]7CC(C)(C)C[C@@H](O)[C@]7(C)CC[C@]56C)[C@@]4(C)CO)O[C@H](C(=O)O)[C@@H](O)[C@@H]3O)O[C@H](CO)[C@H](O)[C@@H]2O)[C@H](O)[C@H](O)[C@H]1O (stereo partly drawn) | n
CCCn1c(=O)c2ccc(C(=O)NC(C)CC)cc2n2c(SCC(=O)c3ccc(OC)cc3)nnc12 (stereo not drawn) | n
Cc1ccc(NC(=O)Cn2nc3n(C)c(=O)c4ccc(C(=O)NC5CCCC5)cc4n3c2=O)cc1 | n
CCCn1c(=O)c2cc(Cl)ccc2n2c(SCC(=O)Nc3cc(F)ccc3F)nnc12 | n
COc1ccc(Cl)cc1N1C(=O)CSc2c(c3ccccc3n2C)C1C(=O)NCCCOC(C)C (stereo not drawn) | n
COc1ccc(-c2cc(-c3cnn(C)c3)cn3cncc23)cn1 | + | MTase-Glo counter=u
CCOC(=O)CNC(=O)N1CCn2cccc2C1C(C)C (stereo not drawn) | n

Screens as filed in PubChem.
